A350 autofl = compounds fluorescent in Alexa 350 spectral region; hit rate 11% among 59,000; max dye-equivalent concentration, M; Compound autofluorescence, 340/450 nm, Alexa 350 dye-equivalents; stronger effect = higher value; AID 590; in the data active = max dye-equivalent concentration above about 10 nM; inconclusive = mostly about 1.1 nM to 9.6 nM
4-MU autofl = compound fluoresces in the 4-MU spectral region; compound autofluorescence, 340/450 nm, 4-MU equivalents; stronger effect = higher value; max dye-equivalent concentration, M; hit rate 11% among 59,000; in the data active = max dye-equivalent concentration above about 10 nM; inconclusive = mostly about 1.1 nM to 9.6 nM
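Compounds in 100 mM Tris, pH 8.0, sat 15 min at room temperature before fluorescence was read at 340 nm excitation/450 nm emission; a per-plate six-point 4-MU standard curve converted signals to dye-equivalent concentration at each compound concentration.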
HSD17B inhib = inhibitors of human HSD17B10 dehydrogenase; Potency, µM (highest dose often 57.1 µM), most hits filed as inhibitors; recombinant HSD17B10, NADH fluorescence kinetic; Q99714; hit rate 7.6% among 75,000;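 also: the protocol describes HADH2 (HSD17B10) and not the HSD17B4 of the title; nearly all actives have a fitted effect of over 70% in size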
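Activity followed as NADH fluorescence increase (ex 360, em 450 nm) every 30 seconds for 4 min, using final 90 uM beta-hydroxybutyryl CoA and 1 mM NAD+. Recombinant His-tagged enzyme, 20 nM, pH 9.0 Tris buffer, 15 min compound preincubation.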
GBA mod = human lysosomal glucosylceramidase modulation; purified enzyme, resorufin glucoside fluorescence (screen aimed at inhibitors), 20 min; hit rate 1.1% among 48,000; P04062; Potency, µM; in the data active = potency below about 15 µM; inconclusive = mostly about 16 µM to 33 µM;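 also: the screen sought inhibitors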
Target sequence (P04062 whole entry, looked up): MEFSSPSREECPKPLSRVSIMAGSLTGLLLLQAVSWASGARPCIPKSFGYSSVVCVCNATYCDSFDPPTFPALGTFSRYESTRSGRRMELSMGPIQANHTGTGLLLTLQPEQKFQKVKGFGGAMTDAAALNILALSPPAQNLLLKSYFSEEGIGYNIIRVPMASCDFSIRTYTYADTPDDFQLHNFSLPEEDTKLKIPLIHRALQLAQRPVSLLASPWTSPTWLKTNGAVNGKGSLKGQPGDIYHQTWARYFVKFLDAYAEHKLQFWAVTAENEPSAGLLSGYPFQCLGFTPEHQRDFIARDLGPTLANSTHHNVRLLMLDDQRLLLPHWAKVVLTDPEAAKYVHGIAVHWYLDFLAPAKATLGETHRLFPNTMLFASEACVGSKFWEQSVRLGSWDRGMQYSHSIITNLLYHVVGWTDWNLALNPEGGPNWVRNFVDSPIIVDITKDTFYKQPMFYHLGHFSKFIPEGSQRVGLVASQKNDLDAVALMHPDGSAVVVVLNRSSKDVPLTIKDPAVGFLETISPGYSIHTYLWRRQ
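Normal human glucocerebrosidase (0.2 nM final) was assayed with resorufin β-D-glucopyranoside (30 uM final) in 50mM citric acid/KH2PO4, 10mM sodium taurocholate, 0.01% tween-20, pH 5.9. Compounds were titrated; fluorescence (Ex 548, Em 600) read after 20 min at RT.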
AID923 = qHTS Assay for Allosteric/Competitive Inhibitors of Caspase-1: Spectroscopic Profiling in AFC Spectral Region | compound fluorescence, AFC spectral region (405/520 nm) | Potency, µM (top dose mostly 57.5 µM), most hits filed as activators | hit rate 1.1% among 75,000 | AID 923, 2007
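Titrations up to 57 uM read every 20 sec for 3 min (405/520 nm) with 50 nM caspase 1 and 5 uM Ac-WEHD-AFC, pH 7.5 HEPES buffer. Fluorescence-vs-time intercept gave baseline, scaled against on-plate AFC standard.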
HADH2 inh = HADH2 (human) dehydrogenase inhibition; recombinant HADH2, NADH fluorescence, beta-hydroxybutyryl-CoA; Potency, µM (titrated, usually from 57.1 µM), most hits filed as inhibitors; hit rate 3.4% among 73,000; AID 886; also: nearly all actives have a fitted effect of over 60% in size
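Buffer 100 mM Tris-HCl pH 9.0/0.01% Tween-20; HADH2 20 nM; NAD+ 1 mM; beta-hydroxybutyryl-CoA 90 uM (all final). 15 min cpd preincubation, RT.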
Large screens that a line does not name were inactive. The list is not random: actives were taken first. Their share in the collection is about 13%. Unless noted, calls follow the shape of the dose curve; as a rule, active = well fitted curve in the direction sought with a large enough effect; inconclusive = small, poorly fitted or top-dose-only effect, or another doubt; inactive = no such curve, though single readings can be large; an effect the other way counts as inactive or inconclusive.

COc1cc(NC(=O)c2onc(C)c2Cl)c(OC)cc1Cl	HSD17B inhib 32µM (no result: A350 autofl, 4-MU autofl, GBA mod)
COc1ccc(-c2cc(=O)c3cc(OC)ccc3o2)cc1	HSD17B inhib 2.5µM (no result: A350 autofl, 4-MU autofl, GBA mod, HADH2 inh)
COc1cc2[nH]c(=O)n(CCCCCC(=O)NCCCN3CCC(C)CC3)c(=O)c2cc1OC	A350 autofl inconclusive, HSD17B inhib 31.6µM
COc1cc2oc(-c3ccccc3)cc(=O)c2cc1OC	A350 autofl 1.2e-08M, 4-MU autofl 1.2e-08M, HSD17B inhib 25µM (no result: GBA mod)
CCC(=O)OCC(=O)C1(OC(=O)CC)C(C)CC2C3C(Cl)CC4=CC(=O)C=C[C@@]4(C)C3C(O)C[C@@]21C (some centres undefined)	none (no result: A350 autofl, 4-MU autofl, GBA mod, HADH2 inh)
CCOc1cc2[nH]c(=O)n(CC3CCC(C(=O)NCCCOC)CC3)c(=O)c2cc1OCC (centres undefined)	HSD17B inhib 25.1µM
CC1CCc2c(sc3nc(SCC(=O)NCc4ccco4)nc(N)c23)C1 (centres undefined)	A350 autofl 2.82e-08M, 4-MU autofl 2.21e-08M
O=[N+]([O-])c1ccc(Cl)c(CNc2ncnc3c2ncn3[C@@H]2CCCCO2)c1	A350 autofl inconclusive, 4-MU autofl inconclusive (no result: GBA mod)
COC(=O)C(c1ccccc1Cl)N1CCc2sccc2C1 (centres undefined)	none (no result: A350 autofl, 4-MU autofl, GBA mod, HADH2 inh)
CCOC(=O)c1oc2nc(C)c3c(c2c1N)CC(C)(C)OC3	A350 autofl 1.15e-06M, 4-MU autofl 9.03e-07M, HSD17B inhib 31.6µM
Cc1cc(Cl)c(OCCCn2cncn2)c(Br)c1	A350 autofl 1.8e-08M, 4-MU autofl 2.1e-08M
COc1cc(C2C(C#N)=C(N)Oc3cc(C)oc(=O)c32)cc2c1OCO2 (centres undefined)	HSD17B inhib 20µM
COc1ccccc1N1CCN(C(=O)c2cc(-c3cccc(Cl)c3)on2)CC1	none
O=C(Nc1cccnc1)c1ccccc1Oc1ccccc1	HADH2 inh inconclusive
CCCCN(CCCC)S(=O)(=O)c1ccc(C(=O)Nc2nnc(COC)o2)cc1	GBA mod inconclusive
CN(CC(=O)O)Cc1c[nH]c2ccccc12	none (no result: GBA mod)
O=c1oc2ccccc2n1CSc1nc2ccccc2s1	A350 autofl inconclusive, 4-MU autofl 1.48e-08M
COc1ccc2c(c1)C(=O)N(CCc1ccc(S(=O)(=O)NC(=O)NC3CCCCC3)cc1)C(=O)C2(C)C	HSD17B inhib 13µM (no result: GBA mod)
CC1(C)CCC(C)(C)c2cc(C(=O)Nc3ccc(C(=O)O)cc3)ccc21	none (no result: A350 autofl, 4-MU autofl, GBA mod)
CCCCCCN1CC(O)=C(c2nc3ccccc3[nH]2)C1=N	GBA mod 11
CC(C)N(Cc1cc2ccccc2[nH]c1=O)C(=O)c1cccnc1	A350 autofl inconclusive, 4-MU autofl inconclusive
CN(C(=O)c1ccccc1C(=O)O)C1CC(C)(C)NC(C)(C)C1	none (no result: A350 autofl, 4-MU autofl, GBA mod)
C[C@@H](C(=O)N[C@@H](CO)Cc1ccccc1)[C@H]1C[C@]1(C)[C@H](NC(=O)OCc1ccccc1)c1ccccc1	none (no result: A350 autofl, 4-MU autofl, GBA mod)
CCc1nc2oc(C(=O)c3ccccc3)c(N)c2c2c1COC(C)(C)C2	none (no result: A350 autofl, 4-MU autofl, GBA mod)
COc1ccc(Cl)cc1C(=O)NCCc1ccc(S(=O)(=O)NC(=O)NC2CCCCC2)cc1	none (no result: GBA mod)
COC(=O)c1ccccc1NC(=O)n1cc(C)cn1	A350 autofl 9.15e-08M, 4-MU autofl 8.07e-08M, HSD17B inhib 31.6µM, HADH2 inh inconclusive
COC(=O)[C@H](CCSC)NC(=O)Nc1cc(C)ccc1C	A350 autofl 2.43e-08M, 4-MU autofl 1.76e-08M
COc1ccc(N/C(N)=N/c2nc(CSc3ccc(C)cc3)cc(=O)[nH]2)cc1	GBA mod 9.7
CCCCn1c(SCn2nnc3ccccc3c2=O)nc2cc(C(=O)OC)ccc2c1=O	none
CC1CC[C@]2(CO)CC[C@]3(C)C(=CCC4[C@@]5(C)CCC(O)C(C)(C)C5CC[C@@]43C)C2C1C (some centres undefined)	none (no result: A350 autofl, 4-MU autofl, GBA mod, HADH2 inh)
CC(=O)Nc1nc(NC(C)=O)c2[nH]c(CO)nc2n1	none (no result: GBA mod)
O=C(Nc1cccnc1)c1ccc(Oc2ccccc2)cc1	GBA mod 15

Screening data as filed in PubChem.
